Results on 18 compounds are retold here after PubChem BioAssay (NCATS).

Inconclusive results are not listed. A number with no mark means an inactive call. Calls of active or inactive are those of the source. Calls follow the shape of the dose curve; as a rule, active = well fitted cell-killing curve with a large enough effect; inconclusive = small, poorly fitted or top-dose-only effect, or effect the other way; inactive = no such curve, though single readings can be large or run the other way.
Potency is read from the fitted curve at half-maximal effect.

This test in a line: Quantitative High-Throughput drug screen in 47 multiple myeloma cell lines against the NCATS MIPE library collection: KMS12BM_JCRB cell viability assay (AID 1918971). Also: nearly all actives have a fitted effect of over 35% in size.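 As to viability, % of DMSO: 100% = DMSO-only wells and 0% = media-only wells without cells.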 The following applies: KMS12BM myeloma viability, CellTiter-Glo ATP, 48 h; series mostly up to 45.8 µM; viability, % of DMSO: at the top concentration. The essentials:
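Inhibition of cell viability is measured here. Each line was plated at 500 cells per well, treated with MIPE 4.0 drugs, kept 48 hours at 37C, then assayed for ATP content by CellTiter-Glo luminescence.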
Consider `O=c1c(-c2ccc(O)cc2)coc2cc(O)cc(O)c12`, for which the Potency was 5.26 µM (active).

In the case of `CCCCc1oc2ccccc2c1C(=O)c1cc(I)c(OCCN(CC)CC)c(I)c1`, the Potency was 18.7 µM (active).

Consider `CCOC(=O)c1ncn2c1CN(C)C(=O)c1cc(F)ccc1-2`, for which the Potency is 5.9 µM (active).

For the compound `O=C(CCCN1CCC(O)(c2ccc(Cl)cc2)CC1)c1ccc(F)cc1`, the “viability, % of DMSO” value is 109%.

In the case of `CCCNCC(O)COc1ccccc1C(=O)CCc1ccccc1` (stereo not drawn), the “viability, % of DMSO” value was 105%.

Consider `CC(C)(Oc1ccc(C2CC2(Cl)Cl)cc1)C(=O)O` (stereo not drawn), for which the “viability, % of DMSO” value was 139% [at 92.2 µM].

For `COc1cc2nc(N3CCN(C(=O)C4COc5ccccc5O4)CC3)nc(N)c2cc1OC` (stereo not drawn), the Potency is 6.62 µM (active).

As for `CN1CCN2c3ccccc3Cc3ccccc3C2C1` (stereo not drawn), the Potency is 20.9 µM (active).

For `CN1C(C(=O)Nc2ccccn2)=C(O)c2ccccc2S1(=O)=O`, the “viability, % of DMSO” value was 107%.

In the case of `NCCc1cnc[nH]1`, the “viability, % of DMSO” value is 152%.

Regarding `Cn1c(=O)c2c(ncn2C)n(C)c1=O`, the “viability, % of DMSO” value is 113%.

Regarding `CC1(CN2CCC(n3c(=O)[nH]c4ccccc43)CC2)OCc2ccccc2-n2cccc21` (stereo not drawn), the Potency is 16.6 µM (active).

As to `CN(Cc1cnc2nc(N)nc(N)c2n1)c1ccc(C(=O)N[C@@H](CCC(=O)O)C(=O)O)cc1`, the Potency is 6.62 µM (active).

Take `CCC1(C)CC(=O)NC1=O` (stereo not drawn): the Potency was 1.18 µM (active).

As to `CCOC(=O)Nc1ccc(NCc2ccc(F)cc2)nc1N`, the “viability, % of DMSO” value is 137%.

Turning to `Cc1cn([C@H]2C[C@H](N=[N+]=[N-])[C@@H](CO)O2)c(=O)[nH]c1=O`, the “viability, % of DMSO” value is 136%.

With `Cc1cnc(C(=O)NCCc2ccc(S(=O)(=O)NC(=O)NC3CCCCC3)cc2)cn1`, the Potency is 18.7 µM (active).

Turning to `CC(C)(C)C(=O)Oc1ccc(S(=O)(=O)Nc2ccccc2C(=O)NCC(=O)O)cc1`, the “viability, % of DMSO” value was 153%.
